Assay [1] can be described thus: Quantitative High-Throughput drug screen in 47 multiple myeloma cell lines against the NCATS MIPE library collection: Karpas620_DSMZ cell viability assay (AID 1918959). Further: nearly all actives have a fitted effect of over 30% in size. Further: potency means the concentration at half of the fitted maximal effect. The method, boiled down:
(§1)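 Luminescent ATP measurement with CellTiter-Glo gives viability, scaled between DMSO-only wells (100%) and media-only wells (0%). Cells, 500 per well, faced library compounds for 48 hours at 37C.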

A short description of assay [2]: Quantitative High-Throughput drug screen in 47 multiple myeloma cell lines against the NCATS MIPE library collection: Karpas417_ECACC cell viability assay (AID 1918961). Further: potency means the concentration at half of the fitted maximal effect. Particulars: Karpas417 myeloma viability, CellTiter-Glo ATP luminescence, 48 h; viability (% of DMSO): at 45.8 µM (top of the series). In a few lines:
(§2)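 Steps: seed 500 cells per well; pin-transfer MIPE 4.0 library; incubate 48 h at 37C, 5% CO2, humidified; add CellTiter-Glo, 5 min room temperature; read luminescence.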
A general note: Cellular ATP, detected with luciferase, serves as a proxy for viable cell number.

Assay [3] is described as follows: Quantitative High-Throughput drug screen in 47 multiple myeloma cell lines against the NCATS MIPE library collection: KHM11_PLB cell viability assay (AID 1918962). Further: potency means the concentration at half of the fitted maximal effect; nearly all actives have a fitted effect of over 35% in size. In a few lines:
as §1

Assay [4] is described as follows: Quantitative High-Throughput drug screen in 47 multiple myeloma cell lines against the NCATS MIPE library collection: JIM3_ECACC cell viability assay (AID 1918963; further: nearly all actives have a fitted effect of over 35% in size; further: potency means the concentration at half of the fitted maximal effect). The method, boiled down: as §1
Assay [5] in a line: Quantitative High-Throughput drug screen in 47 multiple myeloma cell lines against the NCATS MIPE library collection: JIM1_ECACC cell viability assay (AID 1918964; further: potency means the concentration at half of the fitted maximal effect). The method, boiled down: (§3)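 Relative luminescence from CellTiter-Glo served as the viability signal, referenced to DMSO-treated (100%) and cell-free medium (0%) controls. Treatment lasted 48 hours at 37C with 500 cells per well.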

A short description of assay [6]: Quantitative High-Throughput drug screen in 47 multiple myeloma cell lines against the NCATS MIPE library collection: INA6_PLB cell viability assay (AID 1918965; further: nearly all actives have a fitted effect of over 55% in size; further: potency means the concentration at half of the fitted maximal effect). In a few lines: as §2
The nature of assay [7]: Quantitative High-Throughput drug screen in 47 multiple myeloma cell lines against the NCATS MIPE library collection: H1112_PLB cell viability assay (AID 1918967; further: nearly all actives have a fitted effect of over 30% in size; further: potency means the concentration at half of the fitted maximal effect). In a few lines:
as §3

The nature of assay [8]: Quantitative High-Throughput drug screen in 47 multiple myeloma cell lines against the NCATS MIPE library collection: Karpas25_ECACC cell viability assay (AID 1918968; further: nearly all actives have a fitted effect of over 35% in size; further: potency means the concentration at half of the fitted maximal effect). In a few lines: as §3
The nature of assay [9]: Quantitative High-Throughput drug screen in 47 multiple myeloma cell lines against the NCATS MIPE library collection: KMS27_JCRB cell viability assay (AID 1918970). Further: nearly all actives have a fitted effect of over 30% in size. Further: potency means the concentration at half of the fitted maximal effect. Particulars: KMS27 myeloma cells, CellTiter-Glo ATP viability, 48 h; viability (% of DMSO): at 45.8 µM (top of the series). In a few lines:
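ATP-based viability (CellTiter-Glo luminescence) is measured in cells treated 48 h with approved and investigational drugs at 37 °C. Controls are DMSO-only wells for full viability and media-only wells for none.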

Assay [10] is described as follows: Quantitative High-Throughput drug screen in 47 multiple myeloma cell lines against the NCATS MIPE library collection: KMS12BM_JCRB cell viability assay (AID 1918971). Further: nearly all actives have a fitted effect of over 35% in size. Further: potency means the concentration at half of the fitted maximal effect. In a few lines:
(§4)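 Approved and investigational drugs from MIPE 4.0 were added by pin tool to 500 cells per well. After 48 hours at 37C, ATP-based CellTiter-Glo luminescence indicated remaining viability.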

A short description of assay [11]: Quantitative High-Throughput drug screen in 47 multiple myeloma cell lines against the NCATS MIPE library collection: KMS12PE_JCRB cell viability assay (AID 1918972). Further: nearly all actives have a fitted effect of over 30% in size. Further: potency means the concentration at half of the fitted maximal effect. In a few lines: as §2
Assay [12] in a line: Quantitative High-Throughput drug screen in 47 multiple myeloma cell lines against the NCATS MIPE library collection: KMS20_JCRB cell viability assay (AID 1918973). Further: nearly all actives have a fitted effect of over 45% in size. Further: potency means the concentration at half of the fitted maximal effect. The method, boiled down: as §3
The nature of assay [13]: Quantitative High-Throughput drug screen in 47 multiple myeloma cell lines against the NCATS MIPE library collection: KMS26_JCRB cell viability assay (AID 1918975). Further: nearly all actives have a fitted effect of over 45% in size. Further: potency means the concentration at half of the fitted maximal effect. The method, boiled down: as §4
Assay [14] is described as follows: Quantitative High-Throughput drug screen in 47 multiple myeloma cell lines against the NCATS MIPE library collection: MMM1_PLB cell viability assay (AID 1918976). Further: nearly all actives have a fitted effect of over 35% in size. Further: potency means the concentration at half of the fitted maximal effect. In a few lines:
(§5)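 Inhibition of viability over 48 h was scored by ATP content (CellTiter-Glo) in 500-cell wells. Zero and full viability were defined by media-only and DMSO-only wells.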

Assay [15] in a line: Quantitative High-Throughput drug screen in 47 multiple myeloma cell lines against the NCATS MIPE library collection: MOLP8_DSMZ cell viability assay (AID 1918977). Further: potency means the concentration at half of the fitted maximal effect; nearly all actives have a fitted effect of over 45% in size. In a few lines: as §5
Assay [16] is described as follows: Quantitative High-Throughput drug screen in 47 multiple myeloma cell lines against the NCATS MIPE library collection: OCIMY1_PLB cell viability assay (AID 1918979). Further: nearly all actives have a fitted effect of over 35% in size. Further: potency means the concentration at half of the fitted maximal effect. The method, boiled down:
as §5

Assay [17] in a line: Quantitative High-Throughput drug screen in 47 multiple myeloma cell lines against the NCATS MIPE library collection: JJN3_DSMZ cell viability assay (AID 1918966; further: potency means the concentration at half of the fitted maximal effect; nearly all actives have a fitted effect of over 50% in size). The method, boiled down: as §3
A short description of assay [18]: Quantitative High-Throughput drug screen in 47 multiple myeloma cell lines against the NCATS MIPE library collection: NCIH929_DSMZ cell viability assay (AID 1918978). Further: nearly all actives have a fitted effect of over 35% in size. Further: potency means the concentration at half of the fitted maximal effect. The method, boiled down:
as §5

Assay [19] in a line: Quantitative High-Throughput drug screen in 47 multiple myeloma cell lines against the NCATS MIPE library collection: KMM1_JCRB cell viability assay (AID 1918960). Further: nearly all actives have a fitted effect of over 30% in size. The method, boiled down:
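Myeloma cells at 500 per well in 1536-well format treated with MIPE 4.0 library by pin transfer for 48 h at 37C, 5% CO2. Viability from ATP luminescence (CellTiter-Glo), normalized to DMSO (100%) and media-only (0%) wells.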

Assay [20] is described as follows: Quantitative High-Throughput drug screen in 47 multiple myeloma cell lines against the NCATS MIPE library collection: KMS21BM_JCRB cell viability assay (AID 1918974). Further: potency means the concentration at half of the fitted maximal effect. Particulars: ATP luminescence, 48 h; viability: at 45.8 µM (top of the series). The method, boiled down:
as §3

Records with an inconclusive call do not appear. A number with no mark means an inactive call. Activity calls are given as the source filed them. The call rests on the fitted dose curve; in most records, active means well fitted curve in the direction sought with a large enough effect; inconclusive means small, poorly fitted or top-dose-only effect, or another doubt; inactive means no such curve, though single readings can be large; an effect the other way counts as inactive or inconclusive.

With `C[C@H](NCc1ccc(OCc2cccc(F)c2)cc1)C(N)=O`, the Potency was 3.72 µM (active) in [1]; 2.64 µM (active) in assay [2]; 1.48 µM (active) in [3]; 2.96 µM (active) in assay [4]; 3.72 µM (active) in assay [5]; 1.32 µM (active) in assay [6]. For the same compound, the Potency in [7] is 5.9 µM (active); in assay [8], 2.35 µM (active); in assay [9], 1.66 µM (active); in assay [10], 8.33 µM (active); in assay [11], 1.87 µM (active); in assay [12] it was 2.35 µM (active). Besides, the Potency is 18.7 µM (active) in assay [13], 11.8 µM (active) in assay [14], 2.64 µM (active) in [15] and 10.5 µM (active) in [16].

As for `O=C(Nc1cc2cc[nH]c2cn1)c1ccccc1`, the Potency in assay [1] was 4.69 µM (active); in [2] it was 2.96 µM (active); in assay [3], 7.43 µM (active); in assay [4], 7.43 µM (active); in assay [6] it was 8.33 µM (active); in assay [17], 9.35 µM (active). In addition, the Potency in assay [7] is 9.35 µM (active); in assay [8], 8.33 µM (active); in [9], 13.2 µM (active); in [10], 14.8 µM (active); in assay [11], 8.33 µM (active); in assay [12] it was 9.35 µM (active). In addition, the Potency was 11.8 µM (active) in assay [13], 3.72 µM (active) in assay [15] and 8.33 µM (active) in [18].

Take `CCCCCCCCCCCCc1ccc(S(=O)(=O)Nc2nncs2)cc1`: the Potency result in assay [1], in [19], in assay [6], in assay [7], in assay [8] and in assay [9] was “inactive” in each case. Besides, the Potency result in assay [10], in assay [13], in assay [18] and in assay [16] was “inactive” throughout.

Regarding `O=C(CN1C(=O)C2(CCCC2)NC[C@H]1c1cc(F)cc(F)c1)Nc1ccc2c(c1)C[C@@]1(C2)C(=O)Nc2ncccc21`, the Potency result in assay [1], in assay [2], in [4], in assay [6], in assay [7] and in assay [8] was “inactive” each time. The Potency entry in [10], in assay [13] and in [18] was “inactive” throughout. In addition, the Potency in assay [5] was 18.7 µM (active).

On to `CCN(CC)CCNC(=O)c1c(C)[nH]c(C=C2C(=O)Nc3ccc(F)cc32)c1C`, for which the Potency in assay [1] is 4.81 µM (active); in [2], 0.136 µM (active); in assay [3] it was 1.08 µM (active); in assay [5] it was 0.481 µM (active); in assay [6] it was 1.21 µM (active); in assay [17] it was 6.05 µM (active). Besides, the Potency in assay [7] is 6.79 µM (active); in assay [8], 1.36 µM (active); in assay [9], 1.36 µM (active); in assay [11], 1.36 µM (active); in [12], 0.855 µM (active); in assay [20] it was 0.762 µM (active). For the same compound, the Potency in assay [13] is 17.1 µM (active); in [14] it was 6.79 µM (active); in assay [18], 0.96 µM (active); in [16], 13.6 µM (active).

`CC[C@H]1OC(=O)[C@H](C)[C@@H](O[C@H]2C[C@@](C)(OC)[C@@H](O)[C@H](C)O2)[C@H](C)[C@@H](O[C@@H]2O[C@H](C)C[C@H](N(C)C)[C@@H]2O)[C@](C)(OC)C[C@@H](C)C(=O)[C@H](C)[C@@H](O)[C@]1(C)O`: the Potency entry in assay [1], in assay [2], in assay [4], in assay [6], in assay [8] and in assay [9] was “inactive” throughout. Moreover, the Potency result in assay [11], in [12], in assay [13], in assay [14], in assay [18] and in [16] was “inactive” each time.
